Screening results deposited in PubChem by National Center for Advancing Translational Sciences (NCATS).
Pf growth 96h: P. falciparum growth inhibition at 96 hours | P. falciparum luciferase reporter growth, 96 h | Potency, µM (series often up to 28.7 µM), hits mostly inhibitors | 320,000 tested, 6.9% active | AID 504834
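P. falciparum expressing integrated firefly luciferase grown in erythrocytes (2% hematocrit, 0.05% parasitemia final) with compounds for 96 hours at 37 C, 5% CO2. Growth inhibition read as loss of luminescence after adding luciferase detection reagent.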
Sm TGR inh: inhibitors of Schistosoma mansoni thioredoxin glutathione reductase; Q962Y6; purified TGR, DTNB reduction, TNB absorbance 405 nm; Potency, µM (doses to about 114 µM), usual class: inhibitors; 360,000 tested, 3% active; AID 485364; also: nearly all actives have a fitted effect of over 60% in size
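Kinetic colorimetric format: TGR-catalysed, NADPH-driven DTNB reduction monitored via TNB absorbance. Enzyme dispensed at 20 nM; compound exposure 15 min at room temperature before reaction start.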
Pf growth 48h: inhibits P. falciparum growth in the first generation, 48 h. 310,000 tested, 5.9% active. Potency, µM (doses to about 28.7 µM), most hits filed as inhibitors. AID 504832. P. falciparum luciferase growth in erythrocytes, 48 h
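Luciferase-expressing parasites in RBCs, 2% Hct / 0.1% parasitemia final; RPMI 1640 + 0.5% Albumax; 37 C, 5% CO2, one generation; luminescence read-out, lower signal = inhibition.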
Shiga toxin inh: Shiga toxin inhibition | Vero cells, Shiga toxin protein synthesis inhibition reporter | inhibition, % at 38.7 µM | 290,000 tested, 9.2% active | AID 2315; in the data active = inhibition mostly above about 28%, no sharp cut-off; inactive = mostly below about 43%
NS1 function inh: inhibitors of influenza NS1 protein function; Potency, µM (top dose mostly 46.1 µM); 270,000 tested, 0.4% active; calls by dose curve; also: actives are rising curves; nearly all actives have a fitted effect of over 50% in size
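OD600 was taken as the measure of yeast growth restored by compound in an NS1-expressing S. cerevisiae strain. Cells had been washed out of glucose medium and diluted 1:100 into galactose -URA medium, pH 6.0.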
Cycloheximide cs: counter-screen for Shiga toxin inhibitors: cycloheximide protein synthesis inhibition. cell reporter, cycloheximide protein synthesis inhibition counterscreen. max response, %. 300,000 tested, 12% active. AID 2314; in the data active = max response mostly above about 13%, no sharp cut-off; inactive = mostly below about 14%; also: read at 38.3 µM for the half of the compounds with a filed dose
Numbers stand for hits; – = inactive; ? = inconclusive; · = no result given; + = active, no number; [ ] = dose if it differs, or a comment. This is a sample that favours compounds with a hit; in the whole collection about 21% have one here. Unless noted, calls follow the shape of the dose curve; as a rule, active = well fitted curve in the direction sought with a large enough effect; inconclusive = small, poorly fitted or top-dose-only effect, or another doubt; inactive = no such curve, though single readings can be large; an effect the other way counts as inactive or inconclusive.

SMILES	Pf growth 96h	Sm TGR inh	Pf growth 48h	Shiga toxin inh	NS1 function inh	Cycloheximide cs
COc1ccc2c(c1)CCc1c(C(=O)Nc3c(C)nn(Cc4c(Cl)cccc4Cl)c3C)noc1-2	·	–	·	·	·	·
O=C(N/N=C/c1cn(-c2ccccc2)nc1-c1cc2ccccc2o1)c1ccccc1Br	–	–	–	99.8	–	66.0
O=C(CSc1ncn[nH]1)c1ccc2c(c1)OCCO2	–	–	–	+	–	18
COc1ccccc1/C=C/C(=O)NCC(=O)N1CCC(N(C)C2CCCC2)CC1	–	–	–	–	·	–
CC(=O)c1ccc(NC(=O)Nc2cccc(Cl)c2)cc1	?	–	·	60.6	–	36.7
CC1CC=CC2C1C(=O)N(Cc1ccccc1)C2c1ccc(F)c(Br)c1 (stereo not drawn)	·	·	·	31.7	·	–
CCOc1ccccc1NC(=O)C1C2C=CC(O2)C1C(=O)O (stereo not drawn)	–	20µM	–	–	–	–
C#CCOCCOCCOCCNc1nc(N2CCN(C(=O)[C@H]([C@@H](C)CC)n3cc([C@@H](N)Cc4ccc(O)cc4)nn3)CC2)nc(N2CCN(C(=O)[C@H](CCCCN)n3cc([C@@H](N)CC(C)C)nn3)CC2)n1	–	12.6µM	–	–	–	34.8
CCc1nc(C)cc2c1sc1ccccc12	–	–	–	–	–	19.2
OC(CNCc1ccco1)Cn1c2ccc(Br)cc2c2cc(Br)ccc21 (stereo not drawn)	0.29µM	–	·	–	–	–
O=C(CN1C(=O)c2ccccc2S1(=O)=O)N1CCN(c2ccccc2F)CC1	5.86µM	–	–	–	–	–
O=C(NCCCn1ccnc1)c1cc(-c2ccc3c(c2)OCO3)on1	?	–	–	22	–	12
O=CN1N=C(c2ccccc2)CC1c1ccc(Cl)cc1 (stereo not drawn)	?	–	–	–	–	–
CCNS(=O)(=O)c1ccc(OC)c(C(=O)NC2CCCCC2)c1	–	·	?	–	–	–
CC(C)(C)OC(=O)N1Cc2ccccc2C[C@H]1C(=O)NCC(=O)Nc1ccc2c(c1)OCCO2	–	–	–	113.8	–	51.6
O=C(CSc1nnc(Cc2ccccc2)o1)c1ccc2c(c1)OCO2	–	–	–	·	·	·
COc1ccc(F)cc1CN1CCN(c2cc(C)nc3c4c(C)cc(C)nc4nn23)CC1	?	–	15µM	–	–	–
CCC(C)NCCCCOc1cc(C)cc(C(C)C)c1 (stereo not drawn)	–	–	?	–	–	–
Cc1cc(C)nc(NS(=O)(=O)c2ccc(NC(=S)NC(=O)C(C)(C)C)cc2)n1	–	?	·	–	–	–
CCn1cc(C(=O)NCCCOC(C)C)c(=O)c2cc(S(=O)(=O)N3CCc4ccccc4C3)ccc21	·	–	·	·	·	·
Cc1cc(C)c(NC(=O)CCn2c(=O)c3cccn3c3cccnc32)c(C)c1	·	–	·	·	·	·
CCOC(=O)c1sc(NC(=O)c2ccc(C)o2)nc1C	–	–[11.4 µM]	·	43	–	28
N/C(=N\c1nc2c(c(=O)[nH]1)CCC2)Nc1ccccc1C(F)(F)F	–	–	–	–	–	–
Oc1ccc(NCc2ccc(OCc3ccccc3)cc2)cc1	–	7.1µM	–[0.00184 µM]	153	–	50
CC1=CC(c2ccc(Cl)cc2)n2nc(N3C(=O)CCC3=O)nc2N1 (stereo not drawn)	–	–	–	–	–	–
SMILES	Pf growth 96h	Sm TGR inh	Pf growth 48h	Shiga toxin inh	NS1 function inh	Cycloheximide cs
N=C(N)SCc1ncccc1O	–	11.2µM	–	–	–	–
Cc1cc(C(F)(F)F)nc(SCC(=O)NC2CCCCC2)n1	?	–	–	–	–	–
CN(C)/C=C(\C#N)S(=O)(=O)c1ccccc1	–	–	–	–	–	–
CN(C)c1ccc(Nc2nc(-c3cccnc3)cs2)cc1	·	–[11.4 µM]	·	59	–	52
Cc1cc2ncn(/N=C/c3ccc(-c4ccccc4)o3)c2cc1C	–	–	–	–	–	–
COc1cc(-c2noc(C)c2C#CCO)cc(OC)c1OC	–	31.6µM	–	–	–	–
Fc1ccc(NC(=S)Nc2cccc3ccccc23)cc1	–	–	–	70	–	42
COc1ccc(OC)c(S(=O)(=O)ON2C(=O)c3ccccc3C2=O)c1	2.9µM	0.63µM	–	–	–	–
CCOc1ccc(NCc2nc3ccccc3n2CCOc2ccc(C)cc2)cc1	·	–	·	·	·	·
CCOC(=O)C1(CC2CCCCO2)CCN(S(=O)(=O)c2ccsc2)CC1 (stereo not drawn)	–	–	–	–	–	13.0
